In PubChem BioAssay:
Active and inactive are the calls of the source.

Key:
[1] = tested on: Plasmodium falciparum Sir2 (PF13_0152, Sir2A); experiment: pfSir2 binders on small-molecule microarrays, primary screen, biochemical, small-molecule microarray, 635 nm fluorescence (AID 1098); details: small-molecule microarray binding, fluorescence 635 nm; higher = more signal;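 further: score merges spot fluorescence intensity with its signal-to-noise ratio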
[2] = small-molecule microarray binders of probe aDKK1, primary screen, biochemical, biotinylated probe, 635/667 nm fluorescence (AID 1099); details: higher = more signal;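 further: score merges 667nm spot fluorescence with signal to noise across triplicate slides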
[3] = small-molecule microarray binders of probe aCHRDL2, primary screen, biochemical, biotinylated probe, 635/667 nm fluorescence (AID 1100); details: higher = more signal
[4] = splicing luciferase reporter signal modulators, primary screen, spliceosome inhibition project, cell-based, HEK293, splice +/- reporter (AID 1101); details: luminescence, 24 h, higher = more signal, called active from +8 up or from −8 down;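 further: HEK293 cells carrying a splicing-competent luciferase reporter gene; test concentration not given here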
[5] = target: Fibroblast growth factor 10 (Homo sapiens) (UniProt O15520); experiment: FGF10 binders on small-molecule microarrays, primary screen, biochemical, small-molecule microarray, 635 nm fluorescence (AID 1102); details: FGF10 binding, fluorescence 635 nm, higher = more signal
[6] = tested on: glycogen synthase kinase-3 (GSK3A per assay name; protocol says GSK3B); experiment: GSK3 binders on small-molecule microarrays, primary screen, biochemical, small-molecule microarray, 635 nm fluorescence, GSK3A (AID 1103); details: small-molecule microarray binding, fluorescence 635 nm; higher = more signal; further: the record names both GSK3A and GSK3B
[7] = target: Epidermal growth factor receptor (Homo sapiens) (UniProt P00533); experiment: EGFR binders on small-molecule microarrays, primary screen, biochemical, small-molecule microarray, 635 nm fluorescence (AID 1104); details: EGFR binding, higher = more signal;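 further: score merges 667 nm emission intensity with spot signal to noise over triplicate slides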
[8] = target: Follistatin-related protein 3 (Homo sapiens) (UniProt O95633); experiment: FSTL3 binders on small-molecule microarrays, primary screen, biochemical, small-molecule microarray, 635 nm fluorescence (AID 1105); details: FSTL3 binding, higher = more signal;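 further: score merges emission near 667 nm and signal to noise per printed spot across three slides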
[9] = target: Dickkopf-related protein 1 (Homo sapiens) (UniProt O94907); experiment: DKK1 binders on small-molecule microarrays, primary screen, biochemical, small-molecule microarray, 635 nm fluorescence scan (AID 1106); details: DKK1 binding, higher = more signal;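 further: score merges emission near 667 nm with signal to noise over three replicate slides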
[10] = tested on: Inhibin beta A chain (activin A); experiment: INHBA (activin A) binders on microarrays, primary screen, biochemical, small-molecule microarray, 635 nm fluorescence scan (AID 1107); details: small-molecule microarray binding, higher = more signal;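 further: mouse activin A protein probed at 4.33 µg/mL on printed slides; score merges bound-protein fluorescence near 667 nm with spot signal-to-noise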
[11] = tested on: Human papillomavirus type 1a protein E7 (residues 44-93); experiment: HPV1a E7 fragment binders on microarrays, primary screen, biochemical, small-molecule microarray, residues 44-93, 635 nm fluorescence (AID 1108); details: small-molecule microarray binding, fluorescence 635 nm; higher = more signal;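 further: E7 fragment applied at 1 µg/mL in TBST for 1 h at 4 C; score combines spot fluorescence with its signal to noise ratio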
[12] = modulators of HCV replicon luciferase signal, primary screen, HCV replication inhibitor project, Huh7 cells, luciferase reporter (AID 1109); details: 48 h, higher = more signal;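 further: huh7 hepatoma cells harbouring a luciferase neomycin HCV replicon reporter; luciferase luminescence as measure of HCV replicon replication; test concentration not given here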
[13] = target: Left-right determination factor 2 (Homo sapiens) (UniProt O00292); experiment: LEFTY2 binders on small-molecule microarrays, primary screen, biochemical, small-molecule microarray, 635 nm fluorescence scan (AID 1110); details: LEFTY2 binding, higher = more signal
[14] = target: Calmodulin-1 (Homo sapiens) (UniProt P0DP23); experiment: CALM1 binders on microarrays, EGTA buffer, profiling panel, biochemical, small-molecule microarray, Cy5-labelled CALM1 (AID 1111); details: Cy5-CALM1 binding fluorescence, higher = more signal;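 further: labelled calmodulin applied in Tris saline Tween buffer holding calcium plus EGTA and DTT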
[15] = target: Calmodulin-1 (Homo sapiens) (UniProt P0DP23); experiment: calcium-bound CALM1 binders on microarrays, profiling panel, artefact control for SMM control-protein annotation, biochemical, small-molecule microarray, Cy5-labelled CALM1, plus calcium (AID 1112); details: Cy5-CALM1 binding fluorescence, higher = more signal;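 further: score merges spot fluorescence with signal to noise from triplicate slides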
[16] = small-molecule microarray binders of probe aWnt5a, primary screen, biochemical, biotinylated probe, 635/667 nm fluorescence (AID 1113); details: higher = more signal;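 further: score merges 667 nm fluorescence intensity with signal-to-noise per printed feature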
[17] = small-molecule microarray binders of probe aShh, primary screen, biochemical, biotinylated probe, 635/667 nm fluorescence (AID 1114); details: higher = more signal;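 further: probe is biotin-labelled aShh protein from a stem cell growth factor screen; measures binding of labelled protein to compounds printed on the slide; score merges feature fluorescence at 667 nm with signal-to-noise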
[18] = small-molecule microarray binders of probe aNog, primary screen, biochemical, biotinylated probe, 635/667 nm fluorescence (AID 1115); details: higher = more signal;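 further: probe is biotinylated aNog protein used at 0.15 µg/mL for 1 h at 4 C; z-score combines 667 nm fluorescence of each spot with its signal to noise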
[19] = target: Torsin-1A-interacting protein 1 (Homo sapiens) (UniProt Q5JTV8); experiment: LAP1 binders from COS7 cell lysate, primary screen, small-molecule microarray, 635/667 nm fluorescence (AID 1116); details: COS7-hLAP1 lysate binding, 635 nm fluorescence, higher = more signal
[20] = target: Alpha-bungarotoxin (Bungarus multicinctus) (UniProt P60615); experiment: alpha-bungarotoxin binders on microarray, profiling panel, artefact control for SMM control protein annotation, biochemical, small-molecule microarray, Alexa647 label, 635/667 nm fluorescence (AID 1117); details: alpha-BTX-A647 binding fluorescence, higher = more signal
Alpha-bungarotoxin (Bungarus multicinctus), sequence (P60615 whole entry, looked up): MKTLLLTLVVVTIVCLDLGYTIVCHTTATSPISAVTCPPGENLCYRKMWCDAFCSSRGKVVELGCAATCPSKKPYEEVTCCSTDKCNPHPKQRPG

Dickkopf-related protein 1 (Homo sapiens), sequence (O94907 whole entry, looked up): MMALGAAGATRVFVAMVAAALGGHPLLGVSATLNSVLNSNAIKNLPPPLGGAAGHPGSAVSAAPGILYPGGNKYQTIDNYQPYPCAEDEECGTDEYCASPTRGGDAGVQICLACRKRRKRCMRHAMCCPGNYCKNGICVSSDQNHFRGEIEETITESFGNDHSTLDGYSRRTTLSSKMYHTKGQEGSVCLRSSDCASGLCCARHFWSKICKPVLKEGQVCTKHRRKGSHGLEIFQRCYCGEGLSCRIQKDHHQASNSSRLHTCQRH
Fibroblast growth factor 10 (Homo sapiens), sequence (O15520 whole entry, looked up): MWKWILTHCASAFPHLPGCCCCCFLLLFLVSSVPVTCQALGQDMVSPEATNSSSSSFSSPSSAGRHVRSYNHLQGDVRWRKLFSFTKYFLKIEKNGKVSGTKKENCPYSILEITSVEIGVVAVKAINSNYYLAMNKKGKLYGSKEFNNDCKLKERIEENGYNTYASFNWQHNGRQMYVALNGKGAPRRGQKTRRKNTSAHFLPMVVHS
Epidermal growth factor receptor (Homo sapiens), sequence (P00533 whole entry, looked up): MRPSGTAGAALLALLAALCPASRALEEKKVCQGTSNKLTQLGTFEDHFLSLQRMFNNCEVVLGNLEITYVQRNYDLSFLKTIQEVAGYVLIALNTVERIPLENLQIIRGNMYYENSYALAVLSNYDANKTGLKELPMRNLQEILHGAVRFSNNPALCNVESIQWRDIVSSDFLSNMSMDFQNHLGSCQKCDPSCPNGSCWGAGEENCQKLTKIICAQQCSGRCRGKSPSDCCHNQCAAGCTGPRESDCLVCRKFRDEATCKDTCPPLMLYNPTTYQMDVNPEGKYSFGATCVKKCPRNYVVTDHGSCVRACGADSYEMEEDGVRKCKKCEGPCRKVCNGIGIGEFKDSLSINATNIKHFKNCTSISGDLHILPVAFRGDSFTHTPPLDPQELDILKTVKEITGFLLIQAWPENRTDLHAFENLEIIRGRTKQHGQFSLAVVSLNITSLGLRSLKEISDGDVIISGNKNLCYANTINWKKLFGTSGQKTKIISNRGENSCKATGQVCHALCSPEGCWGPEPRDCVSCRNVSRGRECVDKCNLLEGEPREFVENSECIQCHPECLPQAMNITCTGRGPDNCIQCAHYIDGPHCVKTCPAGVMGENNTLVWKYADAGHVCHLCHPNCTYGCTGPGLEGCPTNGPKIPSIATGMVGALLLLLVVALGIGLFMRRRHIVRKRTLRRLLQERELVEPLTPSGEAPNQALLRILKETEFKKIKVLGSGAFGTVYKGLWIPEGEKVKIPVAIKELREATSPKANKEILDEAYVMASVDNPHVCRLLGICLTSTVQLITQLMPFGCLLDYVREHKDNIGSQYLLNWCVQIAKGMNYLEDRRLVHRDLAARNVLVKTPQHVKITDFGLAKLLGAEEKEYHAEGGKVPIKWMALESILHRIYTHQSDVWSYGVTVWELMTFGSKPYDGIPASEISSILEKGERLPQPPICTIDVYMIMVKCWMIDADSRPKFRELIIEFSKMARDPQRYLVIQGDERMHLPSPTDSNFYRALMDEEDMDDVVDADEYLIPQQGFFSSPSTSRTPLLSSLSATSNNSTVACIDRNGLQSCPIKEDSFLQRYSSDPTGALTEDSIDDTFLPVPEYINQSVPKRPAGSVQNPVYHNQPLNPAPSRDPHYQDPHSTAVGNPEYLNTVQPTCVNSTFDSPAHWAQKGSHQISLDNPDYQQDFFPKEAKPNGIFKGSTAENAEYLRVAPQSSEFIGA
Torsin-1A-interacting protein 1 (Homo sapiens), sequence (Q5JTV8 whole entry, looked up): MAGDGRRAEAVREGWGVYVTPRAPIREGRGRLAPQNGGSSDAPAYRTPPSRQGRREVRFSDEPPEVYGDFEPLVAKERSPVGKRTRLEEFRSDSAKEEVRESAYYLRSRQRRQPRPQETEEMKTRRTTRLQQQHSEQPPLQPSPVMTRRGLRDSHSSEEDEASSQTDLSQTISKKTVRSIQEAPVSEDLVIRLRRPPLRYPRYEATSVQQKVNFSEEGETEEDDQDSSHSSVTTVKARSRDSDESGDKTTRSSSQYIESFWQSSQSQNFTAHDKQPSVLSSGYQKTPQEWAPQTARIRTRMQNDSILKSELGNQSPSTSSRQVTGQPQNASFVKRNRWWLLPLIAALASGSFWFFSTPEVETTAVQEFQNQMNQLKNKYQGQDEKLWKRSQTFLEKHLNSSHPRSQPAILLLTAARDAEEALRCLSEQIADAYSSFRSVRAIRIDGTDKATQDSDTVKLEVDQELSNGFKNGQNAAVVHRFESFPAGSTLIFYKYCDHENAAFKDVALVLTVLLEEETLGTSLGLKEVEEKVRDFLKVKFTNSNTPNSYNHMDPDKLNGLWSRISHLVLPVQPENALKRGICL
Left-right determination factor 2 (Homo sapiens), sequence (O00292 whole entry, looked up): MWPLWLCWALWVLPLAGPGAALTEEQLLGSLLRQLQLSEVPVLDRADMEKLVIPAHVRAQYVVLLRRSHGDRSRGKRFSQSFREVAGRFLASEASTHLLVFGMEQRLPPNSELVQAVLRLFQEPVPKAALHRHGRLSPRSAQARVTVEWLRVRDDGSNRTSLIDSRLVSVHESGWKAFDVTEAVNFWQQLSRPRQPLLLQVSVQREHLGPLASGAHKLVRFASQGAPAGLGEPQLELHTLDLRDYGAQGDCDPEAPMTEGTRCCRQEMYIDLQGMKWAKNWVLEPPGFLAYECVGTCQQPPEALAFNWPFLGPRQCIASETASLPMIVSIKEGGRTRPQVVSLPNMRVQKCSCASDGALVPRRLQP
Follistatin-related protein 3 (Homo sapiens), sequence (O95633 whole entry, looked up): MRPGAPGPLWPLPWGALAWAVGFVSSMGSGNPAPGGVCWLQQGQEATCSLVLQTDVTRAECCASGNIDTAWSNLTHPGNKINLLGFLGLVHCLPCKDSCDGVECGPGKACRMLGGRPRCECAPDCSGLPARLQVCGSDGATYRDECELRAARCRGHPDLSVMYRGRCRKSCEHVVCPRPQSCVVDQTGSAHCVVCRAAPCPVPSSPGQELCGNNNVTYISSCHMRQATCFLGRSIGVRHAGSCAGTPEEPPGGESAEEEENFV

Q: For `COC(=O)[C@@]1(Cc2ccc(F)cc2)[C@H]2c3cc(C(=O)N4CCCC4)n(CCc4ccccn4)c3C[C@H]2CN1C(=O)c1ccccc1`, which composite z-score [1] is on record?
A: 0.785

Q: And the composite z-score [2]?
A: 0.507

Q: And the composite z-score [3]?
A: 1.02

Q: And the z-score [4]?
A: -1.31 (inactive)

Q: What about the composite z-score [5] of the same molecule?
A: 0.577

Q: And the composite z-score [6]?
A: -0.73

Q: And the composite z-score [7]?
A: -0.559

Q: What about the composite z-score [8] of the same molecule?
A: -0.575

Q: And the composite z-score [9]?
A: -0.554

Q: What about the composite z-score [10] of the same molecule?
A: 0.987

Q: What about the composite z-score [11] of the same molecule?
A: 0.724

Q: What about the z-score [12] of the same molecule?
A: -0.74

Q: And the composite z-score [13]?
A: -0.27

Q: And the composite z-score [14]?
A: 1.16

Q: What about the composite z-score [15] of the same molecule?
A: 0.42

Q: And the composite z-score [16]?
A: 0.136

Q: What about the composite z-score [17] of the same molecule?
A: 0.887

Q: And the composite z-score [18]?
A: 1.53

Q: And the composite z-score [19]?
A: 0.294

Q: What about the composite z-score [20] of the same molecule?
A: 0.0045

Q: What does the source list for `COCCCNC(=O)[C@@H]1c2ccccc2C(=O)N(Cc2ccc(OC(F)(F)F)cc2)[C@H]1c1ccc(CO)cc1`?
A: composite z-score [1]: 0.499; composite z-score [2]: 0.21; composite z-score [3]: 0.215; z-score [4]: 0.0366 (inactive); composite z-score [5]: 0.393; composite z-score [6]: 0.723; composite z-score [7]: 0.0725; composite z-score [8]: 0.481; composite z-score [9]: 0.743; composite z-score [10]: 0.639; composite z-score [11]: 1.1; z-score [12]: -0.223; composite z-score [13]: 0.0983; composite z-score [14]: 0.0389; composite z-score [15]: -0.269; composite z-score [16]: 0.0215; composite z-score [17]: -0.0035; composite z-score [18]: -0.553; composite z-score [19]: 0.378; composite z-score [20]: 0.516

Q: With `COc1ccc(C(O)C2C=CC3C(=O)N(c4ccccc4)C(=O)C3N2Nc2ccc(C#N)cc2)cc1OCc1ccccc1` (stereo not given) as the molecule, how does the composite z-score [1] read?
A: 1.09

Q: What about the composite z-score [2] of the same molecule?
A: 1.31

Q: And the composite z-score [3]?
A: 1.42

Q: And the z-score [4]?
A: 0.471 (inactive)

Q: What about the composite z-score [5] of the same molecule?
A: 0.372

Q: What about the composite z-score [6] of the same molecule?
A: 0.564

Q: And the composite z-score [7]?
A: 0.0706

Q: What about the composite z-score [8] of the same molecule?
A: 0.727

Q: And the composite z-score [9]?
A: -0.463

Q: And the composite z-score [10]?
A: 0.898

Q: And the composite z-score [11]?
A: 1.04

Q: And the z-score [12]?
A: -0.738

Q: What about the composite z-score [13] of the same molecule?
A: -0.165

Q: What about the composite z-score [14] of the same molecule?
A: 2.32

Q: What about the composite z-score [15] of the same molecule?
A: 1.29

Q: What about the composite z-score [16] of the same molecule?
A: 0.0497

Q: And the composite z-score [17]?
A: 0.171

Q: And the composite z-score [18]?
A: 0.1

Q: What about the composite z-score [19] of the same molecule?
A: 2.54

Q: What about the composite z-score [20] of the same molecule?
A: 1.16

Q: For `CCOC(=O)C[C@H]1[C@H](OC(=O)c2ccccc2-c2ccccc2)[C@@H](NC(=O)c2ccc3ccccc3c2)c2cc(OCCCO)ccc2N1C(=O)Cc1ccc(OC)cc1`, which composite z-score [1] is on record?
A: -0.332

Q: And the composite z-score [2]?
A: 0.29

Q: What about the composite z-score [3] of the same molecule?
A: 0.58

Q: And the z-score [4]?
A: -0.897 (inactive)

Q: What about the composite z-score [5] of the same molecule?
A: 0.125

Q: What about the composite z-score [6] of the same molecule?
A: -0.914

Q: And the composite z-score [7]?
A: -0.201

Q: And the composite z-score [8]?
A: -0.517

Q: What about the composite z-score [9] of the same molecule?
A: 0.225

Q: What about the composite z-score [10] of the same molecule?
A: 0.892

Q: What about the composite z-score [11] of the same molecule?
A: -0.201

Q: What about the z-score [12] of the same molecule?
A: -1.6

Q: And the composite z-score [13]?
A: 0.23

Q: What about the composite z-score [14] of the same molecule?
A: 0.115

Q: What about the composite z-score [15] of the same molecule?
A: 0.0612

Q: What about the composite z-score [16] of the same molecule?
A: -0.0643

Q: And the composite z-score [17]?
A: 0.112

Q: And the composite z-score [18]?
A: 0.257

Q: What about the composite z-score [19] of the same molecule?
A: -0.0261

Q: What about the composite z-score [20] of the same molecule?
A: 0.264

Q: For `CC(C)C(=C=CC[C@H](O)c1ccccc1OCCO)C[C@H](O)c1cc(Cl)cc(Cl)c1O`, which composite z-score [1] is on record?
A: 1.25

Q: And the composite z-score [2]?
A: -0.0965

Q: What about the composite z-score [3] of the same molecule?
A: -0.13

Q: What about the z-score [4] of the same molecule?
A: -0.605 (inactive)

Q: What about the composite z-score [5] of the same molecule?
A: 1.11

Q: And the composite z-score [6]?
A: 0.579

Q: What about the composite z-score [7] of the same molecule?
A: -0.172

Q: What about the composite z-score [8] of the same molecule?
A: 0.588

Q: And the composite z-score [9]?
A: -0.0053

Q: What about the composite z-score [10] of the same molecule?
A: 0.149

Q: What about the composite z-score [11] of the same molecule?
A: 1.46

Q: And the z-score [12]?
A: -1.99

Q: And the composite z-score [13]?
A: 0.0124

Q: And the composite z-score [14]?
A: 0.195

Q: And the composite z-score [15]?
A: 0.271

Q: And the composite z-score [16]?
A: -0.106

Q: What about the composite z-score [17] of the same molecule?
A: 0.0048

Q: What about the composite z-score [18] of the same molecule?
A: 0.158

Q: And the composite z-score [19]?
A: 0.962

Q: What about the composite z-score [20] of the same molecule?
A: 0.919
